Data published in PubChem BioAssay AID743279 (National Center for Advancing Translational Sciences (NCATS), 2014).
The whole screen tested about 360,000 compounds, of which about 17,000 (4.7%) were called active. Not shown: some 5% with an inconclusive outcome. Cut-off read from the data, not from the text of the source: active = activity change below about -50%; inconclusive = mostly about -30% to -49%; inactive = weaker than that. This excerpt belongs to a sample that is enriched for actives.

test: qHTS for Inhibitors of Inflammasome Signaling: IL-1-beta AlphaLISA Primary Screen; settings: THP-1 LPS/ATP IL-1B secretion, 16 h; at 57.5 µM, stronger effect = lower value
Outline: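 Secreted IL-1B measured by AlphaLISA bead assay after 16 h compound exposure of THP-1 cells; compounds (final up to 57.5 uM) added 1 h before LPS (250 ng/mL) and ATP (1.25 mM) stimulation; lower signal means less secretion.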
% is set by controls: 0 for no effect and ±100 for the full control effect.

Structure (SMILES)	activity change
C/C(CC1CC(C)(C)OC1=O)=N/Nc1nc(-c2ccccc2)cs1 (centres undefined)	-54.9% (active)
COc1ccc(-c2csc(NC3OC(=O)c4ccccc43)n2)cc1 (centres undefined)	-77.8% (active)
C#Cc1cc(N2CCN(C(=O)c3ccoc3)CC2)n2nc(-c3cccc(Cl)c3)cc2n1	-109% (active)
CCOC(=O)C1C(=O)NC(N2CCN(c3ccccc3)CC2)=NC1c1ccco1 (centres undefined)	-8.04% (inactive)
Cc1cc(C)cc(NC(=O)C(c2ccccc2)N2CCN(CC(=O)N3CCCC3)CC2)c1 (centres undefined)	15.8% (inactive)
O=C(CNC(=O)c1ccc(-c2ccccc2)cc1)OCc1ccc(Cl)cc1	18.8% (inactive)
CN(C)c1ccc(S(=O)(=O)NCC(=O)NCC2CCCCC2)cc1[N+](=O)[O-]	8.52% (inactive)
CCn1c2ccccc2c2cc(NC(=O)COC(=O)c3ccccc3Br)ccc21	-18.9% (inactive)
CONC(=O)c1cc(OCC(F)(F)F)ccc1OCC(F)(F)F	-0.808% (inactive)
CC1CCCCC1NC(=O)CO/N=C/c1ccc(OC(F)F)cc1 (centres undefined)	-0.145% (inactive)
COC(=O)c1sc2[nH]c(=S)n(N)c(=O)c2c1C	6.13% (inactive)
O=C(c1ccc2ccccc2n1)N1CCN(c2ccccc2Cl)CC1	-2.41% (inactive)
CC1CN(Cc2ccccc2)C(=S)NC1=O (centres undefined)	5.57% (inactive)
Clc1c(OCCCn2ccnc2)ccc2ccccc12	-77% (active)
COC(=O)c1sccc1N/N=C(\C)c1ccc(F)c(Cl)c1	13.1% (inactive)
CC1(C)CN(Cc2cccnc2)C(=O)[C@H]1CC(=O)Nc1ccc(Br)cc1	24.4% (inactive)
CCc1nc2ccc(C(=O)NCCNC(C)=O)cn2c1N(CC)Cc1cccc(Br)c1	27.3% (inactive)
CC1CCN(CCCNC(=O)CN2C(=O)CSc3ccc(S(=O)(=O)N4CCCCC4)cc32)CC1	-0.367% (inactive)
O=C(OC12CC3CC(CC(C3)C1)C2)c1ccc(NCc2cc(O)ccc2O)cc1	-102% (active)
CCOC(=O)c1c(C)nc2c(c1C)c(=O)oc1ccccc12	7% (inactive)
CCOc1ccccc1NC(=O)Cn1ncc2ccc([N+](=O)[O-])cc21	10.8% (inactive)
O=C(Cc1ccc(Cl)cc1)NC1CCS(=O)(=O)C1 (centres undefined)	-6.66% (inactive)
S=C(Nc1ccccc1)Nc1ccc2ccccc2c1	-11.8% (inactive)
COc1cccc(CNS(=O)(=O)c2ccc3c(c2)CC(C)N3C(C)=O)c1 (centres undefined)	4.38% (inactive)

Structure (SMILES)	activity change
Cc1ccc(/C=C2\CCn3c2nc2cc(C(=O)O)ccc2c3=O)c(C)c1	12.5% (inactive)
O=C(CCCCCn1c(=S)[nH]c2ccsc2c1=O)NC1CCCCC1	7.06% (inactive)
Cc1ccc2nc(-c3ccco3)c(Cc3cccc(Cl)c3)n2c1	-21.3% (inactive)
CC[C@]12c3[nH]c4ccc(OC)cc4c3CCN1C(=O)C(CC(=O)NCc1ccco1)C[C@@H]2C(=O)N1CCN(C(=O)C2CC2)CC1 (some centres undefined)	16.2% (inactive)
Cc1sc2ncnc(N3CCC(C(=O)Nc4ccc(F)cc4Cl)CC3)c2c1C	-10.9% (inactive)
CCOC(=O)c1cc(-c2sc(NC(=O)c3ccccc3)nc2C)n(CCO)n1	-3.33% (inactive)
COc1cc(C(=O)N2CCN(S(=O)(=O)c3ccc(C(C)C)cc3)CC2)ccc1OCC(=O)N1CCOCC1	-21.1% (inactive)
CCOc1cc2[nH]c(=S)n(Cc3ccc(C(=O)N4CCN(C)CC4)cc3)c(=O)c2cc1OCC	-53.6% (active)
CCc1cc2c(NC3CCCC3)ncnc2s1	-11.8% (inactive)
COC(C/C=C/C(=O)[C@@H](C)OCc1ccccc1)OC	-95.4% (active)
O=C(c1cccnc1)N(Cc1ccccc1)C(=O)c1cccnc1	33% (inactive)
CCCCC(=O)N(C)c1c(CC)nc2c(OCc3ccc(Cl)cc3Cl)cccn12	-54% (active)
CCNC(=O)C1(C)CCCN(C(=O)c2ccc3ccccc3n2)C1 (centres undefined)	-16.3% (inactive)
Nc1nc(NCC2CCCO2)nc(Nc2ccccc2F)c1[N+](=O)[O-] (centres undefined)	0% (inactive)
COc1cccc(C(O)c2ncc(-c3ccc4ccccc4c3)[nH]2)c1 (centres undefined)	18.2% (inactive)
CCOC1=C2[C@@H](CN(S(=O)(=O)c3ccc(C)cc3)[C@H]2c2ccccc2F)[C@H]2C(=O)N(Cc3ccccc3)C(=O)[C@H]2C1	0.677% (inactive)
COC(=O)C1(C(=O)OC)C[C@H](c2ccccc2)N(Cc2ccccc2OC)[C@@H]1c1ccccc1	12.2% (inactive)
CCCNC(=O)C1(C)CCN1C(=O)C1(c2ccccc2)CC1 (centres undefined)	0% (inactive)
C#CCNC(=O)C[C@@H]1C[C@@]2(C(=O)OCC)CCCC=C2N(Cc2ccco2)C1=O	43.1% (inactive)
COc1ccc(S(=O)(=O)N(C)C[C@@H]2Oc3ccc(NS(=O)(=O)c4cn(C)cn4)cc3C(=O)N([C@@H](C)CO)C[C@@H]2C)cc1	-3.54% (inactive)
CCc1noc(C)c1C(=O)NNC(=O)c1ccc(F)cc1	10.8% (inactive)
C[C@]12CC[C@H](O)CC1=CCC1C2CC[C@@]2(C)C1CC[C@@H]2NC(=O)CCC(=O)O (some centres undefined)	14.7% (inactive)
COc1cccc(CN(C)CC(=O)NCc2ccccc2Cl)c1OC	1.26% (inactive)
CCOc1nc(NCCN2CCOCC2)nc(Nc2ccc(C)cc2)n1	-27.7% (inactive)

Structure (SMILES)	activity change
CCCCCCCCN1C(=O)[C@H](CC(=O)NCC23CC4CC(CC(C4)C2)C3)C[C@@]2(C(=O)OC)CCCCC=C12	-29.6% (inactive)
COc1ccc(NC(=O)CN2C(=O)CSc3ccc(S(=O)(=O)N4CCC(C)CC4)cc32)cc1	-67.1% (active)
COc1ccccc1CCNS(=O)(=O)c1cn(C)nc1C	-3.36% (inactive)
COc1ccc(CN(C)C(=O)Cc2c[nH]c3ccccc23)c(OC)c1OC	5.58% (inactive)
O=C1N[C@@H](c2ccccc2)COC(=O)[C@H](Cc2ccc(F)cc2)C/C=C\C[C@@H]1CC(=O)N(CCO)Cc1ccccc1	-68.1% (active)
CCOc1ccc(N2C(=O)CC(N(CCc3ccc(OC)c(OC)c3)C(=S)Nc3ccccc3)C2=O)cc1 (centres undefined)	44.8% (inactive)
CC(C)C(=O)NC(NC(=S)NC1CCS(=O)(=O)C1)C(Cl)(Cl)Cl (centres undefined)	15.4% (inactive)
CC1(C(=O)NS(=O)(=O)c2ccc(C#N)cc2)CCN1C(=O)CC1CCCC1 (centres undefined)	4.38% (inactive)
O=C(COC(=O)Cc1ccc(Cl)cc1Cl)NCc1ccco1	0.688% (inactive)
NC(Cc1ccccc1)c1csc(Nc2cc(Oc3ccccc3)ncn2)n1 (centres undefined)	0% (inactive)
CCN(CC(=O)NC1CCS(=O)(=O)C1)c1nc(-c2cccnc2)nc2ccccc12 (centres undefined)	-2.86% (inactive)
Cc1nn(-c2ccccc2)c(-n2cccc2)c1C(=O)O	20.3% (inactive)
CN(Cc1nc2ccccc2c(=O)[nH]1)Cc1cc(=O)oc2ccc3ccccc3c12	0.506% (inactive)
COc1cc(/C=N/O)cc(Br)c1OCc1cccc(Cl)c1	-101% (active)
CCN1CCN(C(=O)CN(C)S(=O)(=O)c2ccc3ccccc3c2)CC1	20.4% (inactive)
CCOC(=O)NC(=O)/C(C#N)=C\c1ccccc1	3.54% (inactive)
O=C(O)CCn1cc(/C=C/C(=O)c2ccc(Cl)cc2)c(-c2cccc(Br)c2)n1	-96.6% (active)
CCN(CCN(C)C)C(=O)c1ccc2nc(C)c(N(C)C(=O)CCc3ccccc3)n2c1	10.6% (inactive)
CC[C@]1(c2ccccc2OC)C(=O)N(C(=O)OC)N1C(=O)OC	-76.7% (active)
O=C(c1ccc(CS(=O)(=O)c2ccccc2)o1)N1CCN(c2ccccc2)CC1	41.8% (inactive)
COc1cc(/C=C/CNC[C@H]2O[C@@H](n3cnc(C(N)=O)n3)[C@H](O)[C@@H]2O)ccc1O	-17.5% (inactive)
Cc1cc(C)c(NC(=O)c2oc3ccccc3c2COc2ccccc2)c(C)c1	-17.8% (inactive)
Nc1cccc(-c2cc(-c3ccccc3)nc(-c3cccc(N)c3)n2)c1	-9.31% (inactive)
S=C(Nc1ccc(Br)cc1)NC1CCN(Cc2ccccc2)CC1	-96% (active)

Structure (SMILES)	activity change
COc1ccc2nc(N3CCN(C(=O)c4ccc([N+](=O)[O-])o4)CC3)sc2c1	-88% (active)
O=C(Cc1ccc(S(=O)(=O)N2CCOCC2)s1)NCCC(c1ccccc1)c1ccccc1	17% (inactive)
COc1ccc(CCOC2OC(CO)C(OC(=O)/C=C/c3ccc(O)c(OC)c3)C(O[C@H]3O[C@@H](C)[C@H](O)[C@@H](O)[C@H]3O)C2O)cc1O (some centres undefined)	12.4% (inactive)
CCCCCOC(=O)c1ccc(N2C(=O)C3C4C=CC(C4)C3C2=O)cc1 (centres undefined)	-71.4% (active)
C=CCOc1ccc(Cl)cc1CNCCCN1CCOCC1	-12.8% (inactive)
CCOC(=O)C1=NOC(Cn2cc(C(C)=O)c(=O)[nH]c2=O)C1 (centres undefined)	-0.897% (inactive)
COc1ccc(NC(=O)C(=O)NCC(c2ccco2)N2CCc3ccccc3C2)cc1 (centres undefined)	5.37% (inactive)
O=C(C1CCN(CC2CCCCC2)CC1)N1CCCC1	-2.85% (inactive)
COc1ccc(-c2[nH]ncc2/C=N/NC(=O)c2cc(Br)ccc2O)c(OC)c1	86.3% (inactive)
CC1(C(=O)NCC2CCOCC2)Cc2c(-c3cccc(C(N)=O)c3)ccnc2O1 (centres undefined)	40.9% (inactive)
O=[N+]([O-])c1ncc(Br)cc1Nc1ccccc1	-71.2% (active)
CCn1ccnc1CN(C)Cc1nc(-c2ccc3c(c2)OCO3)no1	1.77% (inactive)
COc1ccc(C(C(O)C(=O)c2c[nH]c3ccccc23)N2CCN(c3ccccc3)CC2)cc1 (centres undefined)	14.4% (inactive)
O=C(C1=C[C@H](C2CC2)C[C@H](OCc2ccc(CO)cc2)O1)N1CCN(Cc2ccccc2)CC1	-22.6% (inactive)
NS(=O)(=O)c1ccc(NC(=O)COC(=O)CCc2c[nH]c3ccccc23)cc1	0% (inactive)
CN(C)CCCN(C(=O)c1ccc(S(=O)(=O)N2CCCCCC2)cc1)c1nc2ccc(Br)cc2s1	-101% (active)
COc1ccccc1N1CCN(/N=C\C(Br)=C\c2ccccc2)CC1	-66.9% (active)
COc1ccccc1NC(=O)C[n+]1ccccc1	33.7% (inactive)
COc1ccc2occ(C(=O)c3ccc(N=C(C)N(C)C)cc3)c2c1	-57% (active)
NNc1cccc(C=Cc2ccccc2)cc1=O	-13.4% (inactive)
Cc1ccc(C2C(C#N)C(C#N)N3CCCN23)cc1 (centres undefined)	0.442% (inactive)
CSc1ccccc1NC(=O)CN(C)CC(=O)Nc1ccc(Cl)cc1[N+](=O)[O-]	-0.613% (inactive)
